# Assay outcomes: PubChem BioAssay, Johns Hopkins Ion Channel Center
# ANO1 block: mouse TMEM16A channel inhibition, primary screen | HEK293 TMEM16A/YFP iodide influx fluorescence, ionomycin | normalized B-score (activity score, 25-100; higher = stronger inhibition) at 10 µM | hit rate 1.2% among 310,000;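 active means ratio plate-corrected score three or more library SD toward inhibition, starting fluorescence score within five deviations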;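 further: score derived from kinetic fluorescence span divided by baseline fluorescence per well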
# Target sequence (Q8BHY3 whole entry, looked up): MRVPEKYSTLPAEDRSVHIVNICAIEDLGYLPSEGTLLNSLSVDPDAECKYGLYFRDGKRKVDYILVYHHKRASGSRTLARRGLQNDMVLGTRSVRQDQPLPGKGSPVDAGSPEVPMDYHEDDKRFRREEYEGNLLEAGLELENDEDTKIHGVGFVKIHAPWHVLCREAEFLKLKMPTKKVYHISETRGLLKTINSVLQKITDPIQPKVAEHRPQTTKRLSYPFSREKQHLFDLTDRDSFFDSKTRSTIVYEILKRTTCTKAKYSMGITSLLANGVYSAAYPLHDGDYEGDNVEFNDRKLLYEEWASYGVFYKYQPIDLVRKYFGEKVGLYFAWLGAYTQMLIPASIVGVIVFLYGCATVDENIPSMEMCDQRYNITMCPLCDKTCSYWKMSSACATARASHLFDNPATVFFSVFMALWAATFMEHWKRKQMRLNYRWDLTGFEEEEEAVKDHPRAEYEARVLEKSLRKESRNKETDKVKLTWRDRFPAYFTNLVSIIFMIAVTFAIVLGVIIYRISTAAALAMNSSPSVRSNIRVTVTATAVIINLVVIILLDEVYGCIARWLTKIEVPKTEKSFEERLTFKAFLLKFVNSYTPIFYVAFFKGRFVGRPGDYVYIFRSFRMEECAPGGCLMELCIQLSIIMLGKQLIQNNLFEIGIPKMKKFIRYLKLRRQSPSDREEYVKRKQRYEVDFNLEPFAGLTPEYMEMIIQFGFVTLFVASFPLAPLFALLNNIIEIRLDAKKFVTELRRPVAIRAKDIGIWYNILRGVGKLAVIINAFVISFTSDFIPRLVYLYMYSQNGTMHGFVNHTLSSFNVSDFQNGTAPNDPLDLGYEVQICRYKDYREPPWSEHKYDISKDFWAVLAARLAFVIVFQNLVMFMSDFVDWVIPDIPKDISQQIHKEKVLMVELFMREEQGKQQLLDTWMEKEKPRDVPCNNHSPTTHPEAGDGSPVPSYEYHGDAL
# TMEM16A act: activates or potentiates the mouse TMEM16A chloride channel | Q8BHY3 | HEK293 TMEM16A/YFP-H148Q/I152L, iodide quench fluorescence; active compounds read low | B-score at 10 µM | hit rate 0.3% among 340,000;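 active means fluorescence-ratio B-score plate-corrected deviation score at least 3 library SD below zero, with starting fluorescence score within 5 deviations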;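 further: channel opened by trigger with iodide after compound preincubation; score built on the fluorescence ratio of max minus min over baseline; more negative score means more quench and so TMEM16A activation or potentiation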
# CHT block: human CHT choline transport inhibition. CHT-expressing cells, membrane potential dye, choline response; active compounds read low. B-score at 10 µM. hit rate 0.86% among 310,000;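 active means B-score over 3 SD under the library average, and starting fluorescence ratio not unusually high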;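 further: choline stimulus applied at its EC90 after an EC20 pre-addition; B-score computed on integrated fluorescence ratio after choline addition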
# CHT PAM: allosterically activates the human high affinity choline transporter; Q9GZV3; B-score at 10 µM; CHT-expressing cells, membrane potential dye, choline EC20; active compounds read high; LV-AA mutant CHT in HEK293 cells; hit rate 0.49% among 310,000; AID 488977;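 active means initial fluorescence not abnormally high and integrated response B-score, plate-corrected, over 3 SD above library mean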
# CHT inh conf: human CHT inhibition, confirmatory screen. CHT activity remaining % of control (active compounds read low), % at 10 µM. AID 493221. shares compounds with CHT block. hit rate 70% among 2,400. CHT-expressing cells, choline membrane potential dye; LV-to-AA substituted CHT, HEK293 cells;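 active means choline transporter activity left, mean of duplicates at 10 µM, below buffer-only control mean minus 3 SD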;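 further: depolarization triggered by choline at its EC90 following an EC20 pre-addition; 0% = hemicholinium-3 full block and 100% = buffer-only control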
# HEK293 CHT ctr: CHT inhibitor counter-screen hit in parental HEK293 cells. membrane potential ratio readout (active if shifted either direction beyond buffer ±3SD; no single direction) at 10 µM. shares compounds with CHT block. membrane potential dye, choline response; active = decrease or increase beyond buffer ±3SD. hit rate 4% among 2,400. AID 493222;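 further: parental cells lack the transporter so any hit is non-specific; ratio is peak minus trough fluorescence over baseline after EC90 choline challenge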
# * hit, by the source's call; i = inactive; · = not tested or not shown. Hits are enriched below; roughly 2.4% of the tested compounds scored in any of these assays.
SMILES,ANO1 block,TMEM16A act,CHT block,CHT PAM,CHT inh conf,HEK293 CHT ctr
CCOC(=O)c1ccc(NC(=O)c2ccc(C)c(S(=O)(=O)N3CCOCC3)c2)cc1,i,i,-5.5*,i,68%*,i
Cc1cc(C(=O)COC(=O)c2cnccn2)c(C)n1-c1ccc(Br)cc1,·,i,·,·,·,·
COc1ccccc1C(=O)NNC(=S)NC(=O)c1sc2ccccc2c1Cl,100*,-6.2*,-6.6*,i,57%*,i
COc1ccccc1OCC(=O)Nc1nnc(C2CCCC2)s1,i,i,i,i,·,·
O=[N+]([O-])c1cccc(-c2c[n+]3c(n2-c2ccccc2)SCC3)c1,i,i,i,i,·,·
Cn1c(-c2ccc(F)cc2)cnc1NCc1ccccc1,i,·,-5*,i,i,i
COc1ccc(-c2cc(=O)c3cc(O)ccc3o2)cc1,i,i,-7.3*,i,41%*,i
Cc1ccc(Nc2c3c(nc4ncnn24)CC(C)CC3)cc1 (stereo not given),i,i,-5.8*,i,i,i
O=C(CN1CCN(c2ccc(O)cc2)CC1)Nc1ccc2c(c1)OCCO2,i,i,i,i,·,·
O=C(Nc1ccccc1)c1nnn(Cc2ccccc2)c1NC(=O)C(F)(F)F,i,i,-5*,i,32%*,i
O=C1NCCCC1C(=O)N/N=C/c1ccccc1 (stereo not given),i,i,i,i,·,·
O=CN/C=C/c1cc(O)ccc1O,i,i,-7.4*,i,48%*,i
CCOC(=O)N1CCN(C(=O)COC(=O)CSc2cc(C)c(Br)cc2C)CC1,i,i,i,i,·,·
c1ncn(C23CC4CC(CC(C4)C2)C3)n1,i,i,i,i,·,·
CCN(CC)CCN1CCn2c3c(c4cc(C)ccc42)CCCC31 (stereo not given),i,i,i,i,·,·
O=C(NCC1CCS(=O)(=O)C1)Oc1ccccc1 (stereo not given),i,i,i,i,·,·
Clc1ccc2[nH]c3c(NCC4CCCO4)ncnc3c2c1 (stereo not given),100*,·,i,i,·,·
Cc1ccc(C(=O)CSc2cc(C)nc(SCC(=O)c3ccccc3)n2)cc1,i,i,i,i,·,·
O=C(Nc1ccc2c(c1)OCCO2)c1ccc(S(=O)(=O)N2CCCCC2)cc1,i,i,-6.1*,i,i,i
COc1ccc([N+](=O)[O-])c(S(=O)(=O)c2ccc(Cl)cc2)n1,i,i,-6.6*,i,48%*,i
O=C(O)c1ccc(N=Nc2c(O)[nH]c3cc(Cl)ccc23)cc1,i,i,i,i,·,·
Cc1ccc(C(=O)NCC(=O)OCc2csc(-c3ccccc3)n2)cc1,i,i,i,i,·,·
CCn1cc(C(=O)NCCCN2CC(C)CC(C)C2)c(=O)c2cc(S(=O)(=O)N(C)C3CCCCC3)ccc21 (stereo not given),i,i,-5*,i,45%*,2.9*
COc1ccc(OCC(=O)Nc2ccc3oc(=O)ccc3c2)cc1,i,i,i,i,·,·
Cc1ccc[n+](CC(=O)c2ccc(NC(=O)c3ccccc3)cc2)c1C,i,i,i,i,·,·
Cc1nn(Cc2ccccc2)c(Cl)c1/C=C1\NC(=S)NC1=O,i,i,-7.7*,i,i,i
O=C(CCCSc1nnc(-c2cccs2)n1CC1CCCO1)c1ccccc1 (stereo not given),i,i,-5.5*,i,i,-8.6*
CNC(=O)C(C)NS(=O)(=O)c1ccc(F)cc1 (stereo not given),i,i,i,i,·,·
COc1ccc(-c2nnc(SCc3nnc(-c4cccs4)o3)n2CC2CCCO2)cc1 (stereo not given),i,i,i,i,·,·
COc1ccc(S(=O)(=O)N2CCC(C(=O)N3CCc4ccccc4C3)CC2)cc1,i,-12*,-5.8*,i,49%*,i
